Structures can show the parent of a compound that is named as a salt.
System: Drosophila S2 cl14 SmoIP sensor cells
Assay: normalized SmoIP GFP fluorescence (untreated unstimulated = 0%, untreated Hh-stimulated = 100%); higher = more Smo activation sensor fluorescence
Conditions: compound concentration: 2 uM, 24 h
[1] = stimulation: Hh conditioned medium (+Hh)
[2] = stimulation: mock conditioned medium (-Hh)
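Also: flow cytometry read-out as median GFP intensity of gated cells, compounds added 30 min before Hh-conditioned or mock medium, mock-treated cells serving as unstimulated baseline.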

Row | Compound | normalized SmoIP GFP fluorescence [1] [%] | normalized SmoIP GFP fluorescence [2] [%]
1 | CN1[C@@H]2CC[C@H]1C[C@@H](OC(=O)c1c[nH]c3ccccc13)C2 [Tropisetron-hydrochloride] | 116 | -14.9
2 | OCCOCCN1CCN(C2=Nc3ccccc3Sc3ccccc32)CC1 [Quetiapine-fumarate(Seroquel)] | 106 | -9.58
3 | Cc1ccccc1C(=O)Nc1ccc(C(=O)N2CCCC(O)c3cc(Cl)ccc32)c(C)c1 (configuration not stated) | 111 | -6.61
4 | CC(/C=C/C(=O)NO)=C\[C@@H](C)C(=O)c1ccc(N(C)C)cc1 [Trichostatin-A] | 276 | 77.5
5 | CC(=O)N1CCN(CCOc2ccc(C3CCN(C4=Nn5c(nnc5C(F)(F)F)CC4)CC3)cc2)CC1 | 192 | 15
6 | Cc1cc(-c2ccc(CC(=O)Nc3ccc(-c4cccnc4)cc3)cc2)ccn1 | 247 | 10.6
7 | CC(=O)Nc1ccc(NC(=S)NC(=O)c2ccc(C(C)(C)C)cc2)cc1 [tenovin-1] | 97 | -4.47
8 | CNC(=O)c1ccccc1Sc1ccc2c(/C=C/c3ccccn3)n[nH]c2c1 [Axitinib] | 142 | 28.7
9 | CC[C@H](CO)Nc1nc(NCc2ccccc2)c2ncn(C(C)C)c2n1 [Roscovitine] | 121 | 5.12
10 | CC(=O)[C@H]1CC[C@H]2[C@@H]3CC=C4C[C@@H](O)CC[C@]4(C)[C@H]3CC[C@]12C [pregnenolone] | 116 | 8.09
11 | CCS(=O)(=O)N1CC(CC#N)(n2cc(-c3ncnc4[nH]ccc34)cn2)C1 | 110 | -0.775
12 | Cc1ccc(Nc2nccc(N(C)c3ccc4c(C)n(C)nc4c3)n2)cc1S(N)(=O)=O [Pazopanib-Hydrochloride] | 117 | -4.53
13 | O=C(CSc1nc2c(c(=O)n1-c1ccccc1)SCC2)Nc1ccc(-c2ccccc2)cn1 | 110 | -3.16
14 | COc1cc2nc(N(C)CCCNC(=O)C3CCCO3)nc(N)c2cc1OC (configuration not stated) [Alfuzosin-hydrochloride] | 101 | -2.42
15 | CC#CCn1c(N2CCC[C@@H](N)C2)nc2c1c(=O)n(Cc1nc(C)c3ccccc3n1)c(=O)n2C [linagliptin-bi-1356] | 118 | -0.264
16 | CC1(C)O[C@@H]2[C@@H](CO[C@@]3(COS(N)(=O)=O)OC(C)(C)O[C@@H]23)O1 [Topiramate] | 114 | 5.45

Row | Compound | normalized SmoIP GFP fluorescence [1] [%] | normalized SmoIP GFP fluorescence [2] [%]
17 | Cc1ccc(C(=O)NCCCCCC(=O)Nc2ccccc2N)cc1 [rg2833-rgfp109] | 101 | -3.05
18 | CC(C)OC(=O)OCOP(=O)(CO[C@H](C)Cn1cnc2c(N)ncnc21)OCOC(=O)OC(C)C [Tenofovir-Disoproxil-Fumarate] | 91.2 | 2.43
19 | NC12CC3CC(CC(C3)C1)C2 [Amantadine-hydrochloride(Symmetrel)] | 110 | -4.08
20 | CCc1c(O)cc(O)c(C(=O)c2ccc(OCCN3CCOCC3)c(OC)c2)c1CC(=O)N(CCOC)CCOC | 121 | -12.4
21 | COc1ccc(-c2ccc3c(N4CCOCC4)nc(N4C[C@@H](C)O[C@@H](C)C4)nc3n2)cc1CO | 62.1 | -12.5
22 | CNCCCC12CCC(c3ccccc31)c1ccccc12 [Maprotiline-hydrochloride] | 123 | -0.116
23 | Cc1nn(-c2ccccc2)c(C)c1C=NN1CCN(Cc2ccccc2)CC1 [sant-1] | 103 | -2.59
24 | CC(C)(C)c1cnc(CSc2cnc(NC(=O)C3CCNCC3)s2)o1 | 131 | 66
25 | Cc1nnc(C(=O)NC(C)(C)c2nc(C(=O)NCc3ccc(F)cc3)c(O)c(=O)n2C)o1 [Raltegravir-(MK-0518)] | 111 | -11.7
26 | CN(C)C1CCN(C(=O)c2ccc(NC(=O)Nc3ccc(-c4nc(N5CCOCC5)nc(N5CCOCC5)n4)cc3)cc2)CC1 | 53 | -21.4
27 | CCc1c2c(nc3ccc(O)cc13)-c1cc3c(c(=O)n1C2)COC(=O)[C@]3(O)CC | 95.2 | 5.3
28 | Cn1cncc1[C@@](N)(c1ccc(Cl)cc1)c1ccc2c(c1)c(-c1cccc(Cl)c1)cc(=O)n2C | 141 | 43.9
29 | CC(C)C[C@@H](C=O)NC(=O)[C@H](CC(C)C)NC(=O)[C@H](CC(C)C)NC(=O)OCc1ccccc1 | 112 | 11.3
30 | CCOC(=O)[C@H](CCc1ccccc1)N[C@@H](C)C(=O)N1CCC[C@H]1C(=O)O [Enalapril-maleate(Vasotec)] | 97.8 | -15.1
31 | CC(C)c1nc(CN(C)C(=O)N[C@@H](CCN2CCOCC2)C(=O)N[C@H](CC[C@H](Cc2ccccc2)NC(=O)OCc2cncs2)Cc2ccccc2)cs1 [cobicistat-gs-9350] | 113 | 0.474

Source: the supplement of paper PMC5662767
